Here are results for 16 compounds from PubChem BioAssay AID2284426 (EPA ToxCast).

What is called AC50 is the midpoint of the concentration-response curve, whichever way the signal moves.

Calls of active or inactive are those of the source. The calls were made as follows: active = hit-call score of the fitted dose curve at least 0.9, where 1 is the maximum; inactive = score below 0.9.

A short description of the test: CCTE_Deisenroth_DEVTOX-GLR_Ecto_CellCount: Viability Assessment in CCTE's DevTox GLR-Ecto Assay, Deisenroth Lab. The procedure:
CCTE_Deisenroth_DEVTOX-GLR_Ecto assay is a cell-based, multiplex-readout assay that uses RUES2-GLR, a human pluripotent cell line, with measurements taken at 48 hours after chemical dosing in a 384-well microplateCCTE_Deisenroth_DEVTOX-GLR_Ecto_CellCount is 1 of 4 assay components calculated from the CCTE_Deisenroth_DEVTOX-GLR_Ecto assay and it measures cell count. Using fluorescent nuclei staining, gain-of-signal activity can be used to understand changes in cell viability with fluorescent microscopy. It is designed to make measurements of nuclei counts as a surrogate for cell number, as detected with optical fluorescence microscopy by Perkin Elmer Harmony nuclei detection algorithm. To generalize the intended target to other relatable targets, this assay component is annotated to the cell cycle intended target family, where the subfamily is cytotoxicity.Data from the assay component CCTE_Deisenroth_DEVTOX-GLR_Ecto_CellCount was analyzed as 1 assay endpoint. The endpoint the percent change in the cell count relative to the 0.2% DMSO control in the CCTE_Deisenroth_DEVTOX-GLR_Ecto assay. Furthermore, this assay endpoint can be referred to as a […] readout, because this assay has produced multiple assay endpoints where this one serves as a measure of cytotoxicity.
All assay protocols are aligned to the DevTox GLR-Endo assay workflow. Cells are seeded into 384-well microplates for 24 hours prior to initiating differentiation in defined media for a total duration of 48 hours. A total of two chemical exposures are administered in 24-hour intervals during the 48-hour differentiation period. At the assay termination point, cells are fixed and stained with a fluorescent dye demarcating the nucleus. High-content imaging is used to acquire brightfield and fluorescent channel images across 5 fields per well. Cell identification and mean biomarker fluorescence intensities are calculated with image analysis software to determine the total cell counts for viability assessment and the biomarker expression frequency for each lineage-dependent assay. A typical experimental design tests a 10-point concentration series (1 nM - 200 uM) for 28 compounds in single technical replicate. Assay plate controls include non-differentiated pluripotent cells (baseline control), lineage-specific differentiated cells (differentiation control), and DMSO solvent exposed differentiated cells (solvent control). Experiments typically comprise a minimum of four experimental replicates (n=4).
As to `CC(=O)Nc1ccc(O)cc1`, the compound was classed as inactive.
In the case of `O=C1NC(=O)C(c2ccccc2)(c2ccccc2)N1`, the result was inactive.
As for `O=C1NS(=O)(=O)c2ccccc21`, the compound was called inactive.
On to `CC(C)(c1ccc(O)cc1)c1ccc(O)cc1`, for which the compound was called inactive.
`CCCC(CCC)C(=O)O`: the compound was classed as inactive.
Turning to `CCN(CC)CCNC(=O)c1c(C)[nH]c(/C=C2\C(=O)Nc3ccc(F)cc32)c1C`, the half-maximal activity concentration (AC50) is 1250 nM (active).
`O=C1CCC(N2C(=O)c3ccccc3C2=O)C(=O)N1` (stereo unspecified): the result was inactive.
Turning to `O=c1[nH]cc(F)c(=O)[nH]1`, the AC50 was 3870 nM (active).
Same read-out and setting: with `CC1=C(/C=C/C(C)=C/C=C/C(C)=C\C(=O)O)C(C)(C)CCC1` the figure was 460 nM (active); with `CC1=C(/C=C/C(C)=C/C=C/C(C)=C/C(=O)O)C(C)(C)CCC1`, 24.2 nM (active).
As for `Nc1nc2ncc(CNc3ccc(C(=O)N[C@@H](CCC(=O)O)C(=O)O)cc3)nc2c(=O)[nH]1`, the call was inactive.
`CN(Cc1cnc2nc(N)nc(N)c2n1)c1ccc(C(=O)N[C@@H](CCC(=O)O)C(=O)O)cc1`: the outcome was inactive.
Consider `CS(=O)(=O)OCCCCOS(C)(=O)=O`, for which the concentration at half-maximal activity (AC50) is 20400 nM (active).
Take `CC1(C)S[C@@H]2[C@H](NC(=O)Cc3ccccc3)C(=O)N2[C@H]1C(=O)O`: the compound was called inactive.
As for `Nc1cccc2c1C(=O)N(C1CCC(=O)NC1=O)C2=O` (stereo unspecified), the compound was called inactive.
Still for that read-out and setting: with `CC/C(=C(/CC)c1ccc(O)cc1)c1ccc(O)cc1` the entry was “inactive”.
